In PubChem BioAssay (EPA / NIEHS):
Records with an inconclusive call do not appear. Active and inactive are the calls of the source. Rule for the calls, unless noted: active = hit-call score of the fitted dose curve at least 0.9, where 1 is the maximum; inactive = score below 0.9.

Experiments:
[1] = CCTE_Mundy_HCI_Cortical_NOG_NeuriteLength: CCTE's Neurite Outgrowth Assay in rat cortical cells for Neurite Length, Mundy Lab (AID 2284213)
Outline: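 First, rat primary cortical cells were plated and, 2 h later, given test chemical as a 1/10 dilution. Finally, βIII-tubulin immunostaining enabled automated imaging of neurite length.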

[2] = CCTE_Mundy_HCI_Cortical_Synap_Neur_Matur_NeuriteLength: CCTE's Synaptogenesis and Neurite Maturation Assay in rat cortical cells for Neurite Length, Mundy Lab (AID 2284214)
Outline: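 Cultures of rat primary cortical cells received chemical at DIV 7 and were fixed at DIV 12, after glial arrest with AraC at DIV 5. Neurite length was measured by automated imaging of MAP2 immunofluorescence.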

[3] = CCTE_Mundy_HCI_Cortical_Synap_Neur_Matur_SynapseCount: CCTE's Synaptogenesis and Neurite Maturation Assay in rat cortical cells for Synapse Count, Mundy Lab (AID 2284218)
Outline: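 Cells were plated, allowed 2 hr to attach, treated with AraC at DIV 5, then exposed to chemicals from DIV 7 until DIV 12. After fixation and MAP2/synaptophysin immunolabelling, synapses per neuron were quantified by automated imaging against DMSO.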

[4] = CCTE_Mundy_HCI_Cortical_Synap_Neur_Matur_NeuriteCount: CCTE's Synaptogenesis and Neurite Maturation Assay in rat cortical cells for Neurite Count, Mundy Lab (AID 2284222);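 note: exposure from day 7 to day 12 in vitro with readout at day 12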
Outline: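 Primary rat cortical cells were plated, treated with AraC at DIV 5, then exposed to chemicals from DIV 7 through DIV 12. After fixation and immunostaining for MAP2 and synaptophysin, imaging quantified neurites, with DMSO as the negative control.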

[5] = CCTE_Mundy_HCI_Cortical_Synap_Neur_Matur_CellBodySpotCount: CCTE's Synaptogenesis and Neurite Maturation Assay in rat cortical cells for Cell Body Spot Count, Mundy Lab (AID 2284223)
Outline: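 Read-out: cell body-associated synaptophysin puncta per neuron, imaged after MAP2, synaptophysin and Hoechst staining. Rat cortical cells, AraC DIV 5, chemical dosing DIV 7, fixation DIV 12. Activity fitted in positive direction relative to DMSO baseline.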

[6] = UKN2_HCS_IMR90_cell_viability: Viability Assessment in the University of Konstanz (UKN) Leist Lab Neural Crest Cell Migration Assay in human induced IMR90 Pluripotent Stem Cells (UKN2) (AID 2284233);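 note: viability of neural crest cells differentiated from IMR90 iPSC measured by calcein-AM fluorescence imaging; cells exposed to compound for 24 h after a 24 h migration phase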
Outline: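 cMINC format, iPSC-derived neural crest (IMR90); 24 h migration (EGF/FGF, N2-S), then 24 h toxicant. Calcein-AM/H-33342 stain 30 min; fluorescence intensity by HCS; DMSO-normalised, bidirectional fitting.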

[7] = CCTE_Mundy_HCI_Cortical_NOG_NeuronCount: CCTE's Neurite Outgrowth Assay in rat cortical cells for Neuron Count, Mundy Lab (AID 2284236; active = hit-call score of the fitted dose curve at least 0.9, where 1 is the maximum;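 note: neurons counted by imaging betaIII-tubulin and Hoechst stained cortical cells; cells exposed to compound for about 48 hours before fixation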)
Outline: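 Read-out: neuron number by high-content imaging of betaIII-tubulin (Alexa Fluor-488) and Hoechst-labelled rat primary cortical cells.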

[8] = CCTE_Mundy_HCI_Cortical_NOG_BPCount: CCTE's Neurite Outgrowth Assay in rat cortical cells for Branch Point Count, Mundy Lab (AID 2284237)
Outline: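 Measured 50.33 h after dosing, this morphology endpoint uses rat primary cortical cultures labelled for betaIII-tubulin. Branch points are quantified by high-content imaging, with DMSO as negative control and baseline.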

[9] = CCTE_Mundy_HCI_hNP1_Casp3_7: CCTE's Caspase-Glo 3/7 Assay in human neuroprogenitor cells for Apoptosis, Mundy Lab (AID 2284240)
Outline: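 Neuroepithelial-lineage stem cells from WA09 embryonic cells were treated with chemicals after 40–44 h of culture. Twenty-four hours later, caspase-3/7 activation was detected luminescently after a 30 min room-temperature reagent step, with DMSO as baseline.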

[10] = CCTE_Mundy_HCI_hNP1_CellTiter: CCTE's Cell Titer-Glo 2 Assay in human neuroprogenitor cells for Viability, Mundy Lab (AID 2284241; active = hit-call score of the fitted dose curve at least 0.9, where 1 is the maximum)
Outline: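 Measures ATP content in human neural progenitors derived from WA09 embryonic cells. Read-out at 26.5 hours after dosing, with DMSO serving as the negative control and baseline.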

[11] = CCTE_Mundy_HCI_Cortical_Synap_Neur_Matur_NeuronCount: CCTE's Synaptogenesis and Neurite Maturation Assay in rat cortical cells for Neuron Count, Mundy Lab (AID 2284242; active = hit-call score of the fitted dose curve at least 0.9, where 1 is the maximum)
Outline: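 Cortical cells from rat are plated, treated with AraC at DIV 5, and exposed to test chemicals with a media change at DIV 7. At DIV 12 they are fixed and immunostained (MAP2, synaptophysin), and imaged neuron counts are compared against DMSO controls.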

[12] = IUF_NPC2a_radial_glia_migration_120hr: Leibniz Research Institute for Environmental Medicine (IUF) 120-hour Neural Progenitor Cell Migration Assay for Radial Glia Migration (NPC2a) (AID 2284298)
Outline: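 Hoechst-stained nuclei imaged at 120 h; algorithm maps sphere core by densest nuclei, sets migration edge at density threshold, gives radial glia migration distance (um) per well vs DMSO. hNPC spheres (0.3 mm), PDL/laminin, DMEM/F12 3:1 + 1% N2.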

[13] = IUF_NPC2a_radial_glia_migration_72hr: Leibniz Research Institute for Environmental Medicine (IUF) 72-hour Neural Progenitor Cell Migration Assay for Radial Glia Migration (NPC2a) (AID 2284299)
Outline: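 Single 0.3 mm neurospheres were plated per well in N2 differentiation medium and exposed from the start of differentiation. After 72 hours, brightfield images were taken and radial glia migration from the sphere core edge was measured manually in four directions, averaged per well.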

[14] = IUF_NPC2b_neuronal_migration_120hr: Leibniz Research Institute for Environmental Medicine (IUF) 120-hour Neural Progenitor Cell Migration Assay for Neuron Migration (NPC2b) (AID 2284300)
Outline: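 hNPC spheres, PDL/laminin, DMEM:F12 3:1 + 1% N2, 37C/5% CO2; 7 concentrations + solvent control (DMSO ≤0.1%), 5 d exposure, half-feed day 3. Fix 120 h, TUBB3 ICC, HCI: mean neuron migration distance ÷ glia distance.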

[15] = IUF_NPC3_neuronal_differentiation_120hr: Leibniz Research Institute for Environmental Medicine (IUF) 120-hour Neuronal Differentiation Assay (NPC3) (AID 2284301)
Outline: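 Neuronal differentiation of primary human neural progenitors measured by high-content imaging: percent TUBB3+ of Hoechst+ nuclei within migrated area at 120 h, seven-point serial dilution plus solvent control, gain or loss relative to DMSO.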

[16] = IUF_NPC4_neurite_length_120hr: Leibniz Research Institute for Environmental Medicine (IUF) 120-hour Neuronal Morphology Assay for Neurite Length (NPC4) (AID 2284302)
Outline: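 Neurons from differentiating human fetal neural progenitor spheres are scored for average neurite length after five days of compound exposure. Fitting uses DMSO as negative control.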

[17] = IUF_NPC4_neurite_area_120hr: Leibniz Research Institute for Environmental Medicine (IUF) 120-hour Neuronal Morphology Assay for Neurite Area (NPC4) (AID 2284305; active = hit-call score of the fitted dose curve at least 0.9, where 1 is the maximum)
Outline: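 Endpoint at 120 h: automated imaging of TUBB3/Hoechst-stained differentiating human neural progenitor spheres, neurite area per neuron from skeletonization. DMSO solvent control, not above 0.1%, set the baseline; medium was half-replaced on day 3.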

[18] = IUF_NPC2-5_cytotoxicity_72hr: Cytotoxicity Assessment at 72 hours in the Leibniz Research Institute for Environmental Medicine (IUF) Neural Progenitor Cell Migration and Differentiation Assay for Cytotoxicity (NPC2-5) (AID 2284306; active = hit-call score of the fitted dose curve at least 0.9, where 1 is the maximum;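 note: LDH release into supernatant measured by resorufin fluorescence marking membrane damage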)
Outline: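 Primary human neural progenitor spheres migrate and differentiate on laminin. Compound is present from the start of differentiation, with DMSO kept at or below 0.1%. At 72 h, supernatant LDH is quantified fluorometrically, with values fitted in the positive direction.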

[19] = IUF_NPC2-5_cytotoxicity_120hr: Cytotoxicity Assessment at 120 hours in the Leibniz Research Institute for Environmental Medicine (IUF) Neural Progenitor Cell Migration and Differentiation Assay (NPC2-5) (AID 2284307; active = hit-call score of the fitted dose curve at least 0.9, where 1 is the maximum)
Outline: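 hNPC spheres on PDL/laminin, N2 medium, 37C; 7 concs + solvent control, DMSO ≤0.1%; 5-day exposure, half medium changed day 3. LDH in supernatant at 120 h, resazurin→resorufin fluorescence, gain-of-signal.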

[20] = IUF_NPC2-5_cell_number_120hr: Cell Number Assessment at 120 hours in the Leibniz Research Institute for Environmental Medicine (IUF) Neural Progenitor Cell Migration and Differentiation Assay (NPC2-5) (AID 2284308);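 note: count of Hoechst-stained nuclei in migration zone around plated human neural progenitor spheres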
Outline: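 Hoechst-stained nuclei within the migration area were counted by automated high content imaging after 120 h. Single hNPC spheres differentiated on poly-D-lysine/laminin in DMEM/F12 (3:1) with 1% N2, compound present throughout, DMSO ≤0.1%.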

[21] = IUF_NPC2-5_viability_120hr: Viability Assessment at 120 hours in the Leibniz Research Institute for Environmental Medicine (IUF) Neural Progenitor Cell Migration and Differentiation Assay (NPC2-5) (AID 2284312)
Outline: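 Human fetal (GW 16-19) neural progenitor spheres of 0.3 mm were plated on poly-D-lysine/laminin in N2 differentiation medium and exposed from day 0 for 120 h, with half-medium refresh at day 3. Viability was read as alamar blue resazurin-to-resorufin fluorescence against DMSO.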

[22] = CCTE_Mundy_HCI_iCellGluta_NOG_NeuriteLength: CCTE's Neurite Outgrowth Assay in iCellGluta cells for Neurite Length, Mundy Lab (AID 2284318; active = hit-call score of the fitted dose curve at least 0.9, where 1 is the maximum)
Outline: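 Automated high-content imaging of betaIII-tubulin (Alexa Fluor-488) and Hoechst-stained cells gave neurite length, normalized to the DMSO baseline.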

[23] = IUF_NPC1_cytotoxicity_72hr: Cytotoxicity Assessment at 72 hours in the Leibniz Research Institute for Environmental Medicine (IUF) Neural Progenitor Cell Proliferation Assay (NPC1) (AID 2284332; active = hit-call score of the fitted dose curve at least 0.9, where 1 is the maximum;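 note: rising LDH signal means more cytotoxicity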)
Outline: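 Membrane-integrity loss is scored from LDH released into the medium, detected as resorufin fluorescence, with activity fitted upward relative to baseline. Test material stays on human fetal-derived progenitor spheres for 72 h.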

[24] = CCTE_Mundy_HCI_iCellGluta_NOG_NeuriteCount: CCTE's Neurite Outgrowth Assay in iCellGluta cells for Neurite Count, Mundy Lab (AID 2284342; active = hit-call score of the fitted dose curve at least 0.9, where 1 is the maximum;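 note: chemical exposure about 48 hours starting 2 hours after plating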)

Measured: outcome

Cc1[nH]n(C)c(=O)c1C(=O)c1ccc(C(F)(F)F)cc1S(C)(=O)=O
inactive: all assays above
